# Inconclusive results are not listed. The source made the active and inactive calls. Calls follow the shape of the dose curve; as a rule, active = well fitted inhibition curve with a large enough effect; inconclusive = small, poorly fitted or top-dose-only effect; inactive = no such curve, though single readings can be large or run the other way.
# Test: qHTS for Inhibitors of ATXN expression: Validation (AID 588378); also: nearly all actives have a fitted effect of over 75% in size
# Details: cell-based ATXN2 expression reporter assay, luminescence; series mostly up to 57.1 µM
# Excerpt: Spinocerebellar ataxia type 2 (SCA2) is a multisystem neurodegenerative disease caused by a dominantly-acting mutation leading to expansion of a polyQ domain in the ataxin-2 protein (ATXN2). SCA2 patients develop progressive ataxia and later lose function in other neuronal systems. Prominent parkinsonian signs develop in some patients. Similar to many neurodegenerative disorders, no symptomatic or disease-modifying treatments are known.
# The primary objective of project is to identify compounds inhibiting ATXN2 expression and to test them for efficacy in SCA2 mouse models. To this end, in a collaboration between Dr. Daniel Scoles and scientists at NCGC, a cell-based assay adapted to high-throughput screening has been developed to screen the NIH Molecular Libraries Small Molecule Repository (MLSMR).
# NIH Chemical Genomics Center [NCGC]
# NIH Molecular Libraries Probe Centers Network [MLPCN]
# Assay Submitter (PI): Stefan Pulst and Daniel Scoles, University of Utah
# 4 ul of HEK293-ATXN2-FFLuc cell suspension (TBD cells/microL in phenol-red free DMEM) are dispensed into Greiner white solid bottom 1536-well assay plates, yielding a final well density of TBD cells/well. Plates are incubated for 2 hrs at 37 degrees C in 5% humidified CO2 to allow cell attachment. Compounds are then transferred via Kalypsys pin tool equipped with 1536-pin array (10nl slotted pins, V&P Scientific, San Diego, CA). In addition, duplicate serial dilutions of the control compounds ChemBridge 5553825, a previously identified ATXN2 expression inhibitor, and a known luciferase inhibitor, are pin-transferred. After incubation at 37 degrees C in 5% humidified CO2 for 24 hrs, CellTiter-Fluor reagent (1 ul) (Promega, Madison, WI) is then added and plates are incubated for 30 minutes, before being transferred to a ViewLux high-throughput CCD imager (PerkinElmer), wherein single end-point fluorescence measurements are acquired using the 405 nm excitation/525 nm emission filter set to assess cell viability. Next, Bright-Glo luciferase substrate detection reagent (3 ul) (Promega, Madison, WI) is added to each well and incubated for an additional 5 minutes. Luminescence is then measured on the ViewLux imager equipped with a clear emission filter using a 2 sec exposure.
row,Compound,outcome
1,Nc1ccc(S(=O)(=O)Nc2ccnn2-c2ccccc2)cc1,inactive
2,N[C@@H]1CONC1=O,inactive
3,CC(C)NCC(O)COc1ccc(COCCOC(C)C)cc1 (stereo not given),inactive
4,CNC[C@H](O)c1cccc(O)c1,inactive
5,N=c1nc(N2CCCCC2)cc(N)n1O,inactive
6,NC(N)=NC(=O)c1nc(Cl)c(N)nc1N,inactive
7,CCOC(=O)N1CCC(=C2c3ccc(Cl)cc3CCc3cccnc32)CC1,inactive
8,NS(=O)(=O)c1cc2c(cc1Cl)NC=NS2(=O)=O,inactive
9,CCCC(CCC)C(=O)O,inactive
10,OC(CN1CCC(Cc2ccc(F)cc2)CC1)c1ccc(Cl)cc1 (stereo not given),inactive
11,C1COC(NC(C2CC2)C2CC2)=N1,inactive
12,CCCCNc1cc(C(=O)O)cc(S(N)(=O)=O)c1Oc1ccccc1,inactive
13,CC(C)(C)NCC(O)c1ccc(O)c(CO)c1 (stereo not given),inactive
14,Nc1nc2ccc(OC(F)(F)F)cc2s1,inactive
15,Clc1cccc(Cl)c1NC1=NCCN1,inactive
16,Nc1nc2c(ncn2COCCO)c(=O)[nH]1,inactive
17,Cc1cn[nH]c1,inactive
18,CC(C)(Sc1ccc(CCN(CCCCC2CCCCC2)C(=O)NC2CCCCC2)cc1)C(=O)O,inactive
19,O=C(Nc1nc2ccccc2n1CCN1CCOCC1)c1cccc([N+](=O)[O-])c1,inactive
20,Oc1ccc(C2CNCCc3c2cc(O)c(O)c3Cl)cc1 (stereo not given),inactive

row,Compound,outcome
1,Cn1cnc([N+](=O)[O-])c1Sc1ncnc2nc[nH]c12,inactive
2,Cc1[nH]c(=O)c(C#N)cc1-c1ccncc1,inactive
3,NC(=O)c1cnccn1,inactive
4,NC[C@H](O)c1ccc(O)c(O)c1,inactive
5,NNCCc1ccccc1,inactive
6,CCC(C)N(C)C(=O)c1cc2ccccc2c(-c2ccccc2Cl)n1 (stereo not given),inactive
7,C[C@]12CCC(=O)C=C1CC[C@@H]1[C@@H]2[C@@H](O)C[C@@]2(C)[C@H]1CC[C@]2(O)C(=O)CO,inactive
8,CC(=O)Oc1ccccc1C(=O)O,inactive
9,CC(C[N+](C)(C)C)OC(N)=O (stereo not given),inactive
10,NCCCC(N)(C(=O)O)C(F)F (stereo not given),inactive
11,CCn1cc(C(=O)O)c(=O)c2cc(F)c(N3CCNC(C)C3)c(F)c21 (stereo not given),inactive
12,Cc1ccccc1C(OCCN(C)C)c1ccccc1 (stereo not given),inactive
13,O=c1[nH]cnc2[nH]ncc12,inactive
14,O=C1CCC(N2C(=O)c3ccccc3C2=O)C(=O)N1 (stereo not given),inactive
15,O=C1CCc2cc(OCCCCc3nnnn3C3CCCCC3)ccc2N1,inactive
16,O=NN(CCCl)C(=O)NCCCl,inactive
17,Cc1cnc(NC(=O)C2=C(O)c3ccccc3S(=O)(=O)N2C)s1,inactive
18,O=c1n(CCCN2CCN(c3cccc(Cl)c3)CC2)nc2ccccn12,inactive
19,CC(C)C[C@H](NC(=O)[C@@H](O)[C@H](N)Cc1ccccc1)C(=O)O,inactive
20,c1ccc([C@H]2CN3CCSC3=N2)cc1,inactive

# Source: PubChem BioAssay (NCATS)
